Test results: the supplement of paper PMC9446081
± gives the standard deviation of the averaged measurements.

How the values were obtained:
Assay in all cases: relative enzymatic activity vs untreated control (fraction); higher = less inhibition
Settings in all cases: 100 µM; incubation time: 2 h at 37 C
DNA gyrase = tested on: DNA gyrase
Procedure: (§1)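 In vitro enzymatic inhibition assays (ProFoldin kits) for 12 purified essential E. coli enzymes or complexes, each treated with 218 active antibacterial compounds at 100 µM for 2 h at 37°C. Read-outs were fluorescence or absorbance (phosphate detection, dye binding), converted to activity via standard curves and expressed relative to untreated DMSO controls.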

DNA helicase = DNA helicase (UniProt P0ACB1)
Procedure: as §1

DNA ligase = DNA ligase (UniProt B1XA82)
Procedure: as §1

DNA polymerase = DNA polymerase (UniProt P10443)
Procedure: as §1

DNA primase = DNA primase (UniProt P0ABS7)
Procedure: as §1

GlmU = GlmU (UniProt A7ZTU1)
Procedure: as §1

Guanlyate kinase = Guanlyate kinase (UniProt Q0TBG1)
Procedure: as §1

MurA = MurA (UniProt Q3YX52)
Procedure: as §1

MurD = biological target: T1, MurD (UniProt P14900)
T1 sequence (whole entry): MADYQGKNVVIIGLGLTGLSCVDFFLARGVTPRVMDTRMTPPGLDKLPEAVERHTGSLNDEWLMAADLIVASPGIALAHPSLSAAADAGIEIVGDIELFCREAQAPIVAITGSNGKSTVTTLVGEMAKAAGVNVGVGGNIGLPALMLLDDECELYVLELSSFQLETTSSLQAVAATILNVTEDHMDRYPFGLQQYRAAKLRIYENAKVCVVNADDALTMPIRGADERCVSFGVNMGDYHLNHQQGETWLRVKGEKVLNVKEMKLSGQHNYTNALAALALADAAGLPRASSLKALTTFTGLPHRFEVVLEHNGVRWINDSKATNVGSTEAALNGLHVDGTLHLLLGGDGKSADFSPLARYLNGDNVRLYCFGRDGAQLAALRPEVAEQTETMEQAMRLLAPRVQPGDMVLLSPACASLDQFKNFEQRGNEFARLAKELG
Procedure: as §1

MurF = biological target: T2, MurF (UniProt P11880)
T2 sequence (whole entry): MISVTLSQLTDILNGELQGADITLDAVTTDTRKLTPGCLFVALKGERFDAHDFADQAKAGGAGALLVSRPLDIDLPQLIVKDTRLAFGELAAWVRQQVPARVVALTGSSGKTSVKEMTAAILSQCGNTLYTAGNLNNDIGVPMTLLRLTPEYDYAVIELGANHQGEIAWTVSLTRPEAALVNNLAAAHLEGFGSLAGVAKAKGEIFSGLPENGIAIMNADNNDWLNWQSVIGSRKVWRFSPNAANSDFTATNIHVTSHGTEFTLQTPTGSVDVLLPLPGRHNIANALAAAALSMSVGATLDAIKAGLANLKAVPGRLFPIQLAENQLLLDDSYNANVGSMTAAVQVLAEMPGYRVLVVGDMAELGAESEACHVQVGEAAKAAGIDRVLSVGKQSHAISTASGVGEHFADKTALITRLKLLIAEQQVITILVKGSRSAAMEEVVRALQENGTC
Procedure: as §1

RNA polymerase = tested on: RNA polymerase
Procedure: as §1

Sequence of DNA ligase (B1XA82 whole entry): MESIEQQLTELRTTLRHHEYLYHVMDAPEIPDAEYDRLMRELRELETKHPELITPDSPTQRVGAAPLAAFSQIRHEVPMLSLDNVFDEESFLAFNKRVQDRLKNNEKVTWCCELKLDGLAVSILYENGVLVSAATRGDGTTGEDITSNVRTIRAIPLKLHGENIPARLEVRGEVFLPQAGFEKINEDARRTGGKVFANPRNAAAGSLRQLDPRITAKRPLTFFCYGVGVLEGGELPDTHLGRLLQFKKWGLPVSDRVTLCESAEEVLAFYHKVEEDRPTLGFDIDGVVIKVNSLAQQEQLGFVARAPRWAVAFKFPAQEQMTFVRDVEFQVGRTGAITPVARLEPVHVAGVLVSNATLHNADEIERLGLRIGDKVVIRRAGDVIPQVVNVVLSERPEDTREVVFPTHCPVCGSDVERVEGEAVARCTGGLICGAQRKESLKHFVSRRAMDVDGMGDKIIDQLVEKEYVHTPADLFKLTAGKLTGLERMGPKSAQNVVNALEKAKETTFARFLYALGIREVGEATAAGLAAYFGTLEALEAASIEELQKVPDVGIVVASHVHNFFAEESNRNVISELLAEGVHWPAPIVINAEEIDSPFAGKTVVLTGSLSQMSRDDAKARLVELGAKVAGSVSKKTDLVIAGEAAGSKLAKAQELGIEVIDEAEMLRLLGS
Sequence of GlmU (A7ZTU1 whole entry, looked up): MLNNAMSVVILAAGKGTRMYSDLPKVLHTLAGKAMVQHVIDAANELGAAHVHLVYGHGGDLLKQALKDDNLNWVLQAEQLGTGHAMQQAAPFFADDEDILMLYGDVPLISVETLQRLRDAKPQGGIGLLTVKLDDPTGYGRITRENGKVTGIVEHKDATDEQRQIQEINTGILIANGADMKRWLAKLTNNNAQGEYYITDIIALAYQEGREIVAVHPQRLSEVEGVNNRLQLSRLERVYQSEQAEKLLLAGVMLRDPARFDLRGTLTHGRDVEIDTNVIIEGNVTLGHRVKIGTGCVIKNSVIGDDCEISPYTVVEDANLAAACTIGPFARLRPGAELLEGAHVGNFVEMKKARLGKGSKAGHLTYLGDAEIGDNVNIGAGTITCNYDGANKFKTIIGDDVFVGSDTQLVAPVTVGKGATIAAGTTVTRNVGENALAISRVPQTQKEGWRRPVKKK
Sequence of MurA (Q3YX52 whole entry): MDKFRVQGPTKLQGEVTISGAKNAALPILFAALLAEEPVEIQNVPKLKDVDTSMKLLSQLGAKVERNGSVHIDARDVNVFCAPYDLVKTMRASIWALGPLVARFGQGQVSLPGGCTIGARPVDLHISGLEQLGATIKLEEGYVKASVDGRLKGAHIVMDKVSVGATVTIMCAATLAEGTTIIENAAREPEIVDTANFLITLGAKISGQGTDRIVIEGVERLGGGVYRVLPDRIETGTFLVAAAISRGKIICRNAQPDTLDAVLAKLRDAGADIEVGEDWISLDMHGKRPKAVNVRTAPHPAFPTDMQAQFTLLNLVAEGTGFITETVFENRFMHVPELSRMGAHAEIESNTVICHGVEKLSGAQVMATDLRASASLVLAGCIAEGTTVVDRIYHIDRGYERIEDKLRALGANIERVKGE
Sequence of DNA polymerase (P10443 whole entry): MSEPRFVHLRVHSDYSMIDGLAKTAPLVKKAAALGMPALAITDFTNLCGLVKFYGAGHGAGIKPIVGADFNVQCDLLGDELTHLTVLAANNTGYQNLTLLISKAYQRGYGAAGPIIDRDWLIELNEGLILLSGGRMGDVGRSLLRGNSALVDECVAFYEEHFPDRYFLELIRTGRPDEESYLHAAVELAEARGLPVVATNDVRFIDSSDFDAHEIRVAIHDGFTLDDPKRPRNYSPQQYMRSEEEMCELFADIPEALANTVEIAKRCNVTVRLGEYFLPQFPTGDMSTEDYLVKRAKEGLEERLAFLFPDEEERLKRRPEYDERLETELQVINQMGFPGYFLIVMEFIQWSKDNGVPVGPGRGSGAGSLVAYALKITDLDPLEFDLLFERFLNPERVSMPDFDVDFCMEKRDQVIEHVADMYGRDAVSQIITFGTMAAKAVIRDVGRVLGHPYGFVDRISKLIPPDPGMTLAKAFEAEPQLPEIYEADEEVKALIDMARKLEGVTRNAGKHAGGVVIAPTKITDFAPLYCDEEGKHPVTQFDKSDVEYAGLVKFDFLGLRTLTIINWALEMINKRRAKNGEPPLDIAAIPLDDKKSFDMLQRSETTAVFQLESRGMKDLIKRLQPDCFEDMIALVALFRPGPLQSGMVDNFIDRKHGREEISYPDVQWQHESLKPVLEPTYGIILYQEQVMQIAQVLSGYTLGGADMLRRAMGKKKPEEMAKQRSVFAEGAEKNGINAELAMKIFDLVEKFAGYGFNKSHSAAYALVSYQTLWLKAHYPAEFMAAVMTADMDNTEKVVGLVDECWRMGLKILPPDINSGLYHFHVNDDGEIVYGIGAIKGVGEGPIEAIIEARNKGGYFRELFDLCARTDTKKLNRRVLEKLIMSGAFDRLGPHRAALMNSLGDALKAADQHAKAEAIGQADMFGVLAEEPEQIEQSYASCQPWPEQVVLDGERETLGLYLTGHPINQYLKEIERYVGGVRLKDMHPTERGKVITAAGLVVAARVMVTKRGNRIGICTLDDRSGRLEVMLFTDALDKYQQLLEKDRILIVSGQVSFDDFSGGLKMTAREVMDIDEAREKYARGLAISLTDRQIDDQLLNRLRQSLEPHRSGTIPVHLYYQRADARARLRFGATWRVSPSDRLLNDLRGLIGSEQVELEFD
Sequence of DNA primase (P0ABS7 whole entry): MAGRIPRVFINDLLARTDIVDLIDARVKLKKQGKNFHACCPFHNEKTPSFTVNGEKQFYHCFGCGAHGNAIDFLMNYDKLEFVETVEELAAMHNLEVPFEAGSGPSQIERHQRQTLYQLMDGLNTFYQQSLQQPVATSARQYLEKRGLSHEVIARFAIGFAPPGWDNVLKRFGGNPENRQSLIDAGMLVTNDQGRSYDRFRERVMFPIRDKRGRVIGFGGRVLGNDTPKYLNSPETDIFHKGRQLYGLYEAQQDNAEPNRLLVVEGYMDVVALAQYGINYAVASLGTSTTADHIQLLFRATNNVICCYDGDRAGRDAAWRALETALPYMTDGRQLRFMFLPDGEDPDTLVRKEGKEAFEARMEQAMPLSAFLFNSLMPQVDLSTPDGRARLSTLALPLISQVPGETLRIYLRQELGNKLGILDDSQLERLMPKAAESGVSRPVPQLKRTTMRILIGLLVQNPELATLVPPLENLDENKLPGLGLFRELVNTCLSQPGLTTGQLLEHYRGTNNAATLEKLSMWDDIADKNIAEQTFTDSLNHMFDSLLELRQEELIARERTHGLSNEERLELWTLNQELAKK
Sequence of DNA helicase (P0ACB1 whole entry): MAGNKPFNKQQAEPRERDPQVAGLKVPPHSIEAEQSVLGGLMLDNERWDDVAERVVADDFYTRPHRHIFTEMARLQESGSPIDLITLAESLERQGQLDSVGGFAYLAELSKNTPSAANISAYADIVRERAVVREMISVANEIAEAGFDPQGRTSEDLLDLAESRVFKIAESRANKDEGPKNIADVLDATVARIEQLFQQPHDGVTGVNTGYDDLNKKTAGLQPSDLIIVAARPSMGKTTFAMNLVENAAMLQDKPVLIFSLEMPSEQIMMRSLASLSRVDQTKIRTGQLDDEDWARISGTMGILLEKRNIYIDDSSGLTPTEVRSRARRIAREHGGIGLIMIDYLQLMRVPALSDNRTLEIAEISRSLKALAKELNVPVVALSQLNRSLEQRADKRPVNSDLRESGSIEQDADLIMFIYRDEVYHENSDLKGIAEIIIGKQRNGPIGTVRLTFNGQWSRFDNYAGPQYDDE
Sequence of Guanlyate kinase (Q0TBG1 whole entry): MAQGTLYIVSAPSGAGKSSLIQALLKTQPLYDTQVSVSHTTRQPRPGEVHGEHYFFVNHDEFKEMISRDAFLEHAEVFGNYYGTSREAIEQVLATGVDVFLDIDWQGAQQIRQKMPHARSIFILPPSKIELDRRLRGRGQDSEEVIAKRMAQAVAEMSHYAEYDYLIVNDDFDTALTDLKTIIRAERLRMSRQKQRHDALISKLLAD

## CNC1C(OC2C(OC3C(O)C(O)C(NC(=N)N)C(O)C3NC(=N)N)OC(C)C2(O)CO)OC(CO)C(O)C1O.O=S(=O)(O)O (stereo not drawn)
DNA gyrase
  relative enzymatic activity: 0.78 ± 0.53
DNA helicase
  relative enzymatic activity: 0.565 ± 0.13
DNA ligase
  relative enzymatic activity: 1.11 ± 0.19
DNA polymerase
  relative enzymatic activity: 1.38 ± 0.47
DNA primase
  relative enzymatic activity: 0.716 ± 0.22
GlmU
  relative enzymatic activity: 0.982 ± 0.09
Guanlyate kinase
  relative enzymatic activity: 1.02 ± 0.063
MurA
  relative enzymatic activity: 0.635 ± 0.0086
MurD
  relative enzymatic activity: 0.65 ± 0.44
MurF
  relative enzymatic activity: 0.944 ± 0.15
RNA polymerase
  relative enzymatic activity: 0.953 ± 0.083

## Cn1nnnc1SCC1=C(C(=O)[O-])N2C(=O)C(NC(=O)C(O)c3ccccc3)C2SC1.[Na+] (stereo not drawn)
DNA gyrase
  relative enzymatic activity: 0.841 ± 0.26
DNA helicase
  relative enzymatic activity: 0.638 ± 0.12
DNA ligase
  relative enzymatic activity: 1.42 ± 0.27
DNA polymerase
  relative enzymatic activity: 1.19 ± 0.25
DNA primase
  relative enzymatic activity: 0.689 ± 0.18
GlmU
  relative enzymatic activity: 1.16 ± 0.18
Guanlyate kinase
  relative enzymatic activity: 0.942 ± 0.17
MurA
  relative enzymatic activity: 0.0762 ± 0.016
MurD
  relative enzymatic activity: 0.636 ± 0.44
MurF
  relative enzymatic activity: 0.988 ± 0.21
RNA polymerase
  relative enzymatic activity: 1.16 ± 0.45

## CN[C@H]1CN(c2ccc3c(=O)c(C(=O)O)cn(-c4nccs4)c3n2)C[C@@H]1OC
DNA gyrase
  relative enzymatic activity: 0.253 ± 0.27
DNA helicase
  relative enzymatic activity: 0.18 ± 0.16
DNA ligase
  relative enzymatic activity: 0.706 ± 0.08
DNA polymerase
  relative enzymatic activity: 0.641 ± 0.27
DNA primase
  relative enzymatic activity: 0.622 ± 0.13
GlmU
  relative enzymatic activity: 1 ± 0.039
Guanlyate kinase
  relative enzymatic activity: 0.851 ± 0.064
MurA
  relative enzymatic activity: 0.603 ± 0.14
MurD
  relative enzymatic activity: 0.58 ± 0.36
MurF
  relative enzymatic activity: 0.955 ± 0.21
RNA polymerase
  relative enzymatic activity: 0.769 ± 0.11

## C=CC1=C(C(=O)O)N2C(=O)[C@@H](NC(=O)/C(=N\OCC(=O)O)c3csc(N)n3)[C@H]2SC1
DNA gyrase
  relative enzymatic activity: 0.321 ± 0.084
DNA helicase
  relative enzymatic activity: 0.432 ± 0.089
DNA ligase
  relative enzymatic activity: 0.941 ± 0.17
DNA polymerase
  relative enzymatic activity: 1.06 ± 0.23
DNA primase
  relative enzymatic activity: 0.662 ± 0.021
GlmU
  relative enzymatic activity: 1.046 ± 0.0058
Guanlyate kinase
  relative enzymatic activity: 0.886 ± 0.1
MurA
  relative enzymatic activity: 0.0787 ± 0.0056
MurD
  relative enzymatic activity: 0.606 ± 0.41
MurF
  relative enzymatic activity: 0.954 ± 0.18
RNA polymerase
  relative enzymatic activity: 0.822 ± 0.32

## CCn1cc(C(=O)O)c(=O)c2cc(F)c(N3CCN(C(=S)Nc4cc(C(F)(F)F)ccc4Cl)CC3)cc21
DNA gyrase
  relative enzymatic activity: 0.0352 ± 0.05
DNA helicase
  relative enzymatic activity: 0.303 ± 0.029
DNA ligase
  relative enzymatic activity: 0.85 ± 0.036
DNA polymerase
  relative enzymatic activity: 0.51 ± 0.72
DNA primase
  relative enzymatic activity: 1.49 ± 0.75
GlmU
  relative enzymatic activity: 1.03 ± 0.024
Guanlyate kinase
  relative enzymatic activity: 0.915 ± 0.081
MurA
  relative enzymatic activity: 0.654 ± 0.18
MurD
  relative enzymatic activity: 0.629 ± 0.41
MurF
  relative enzymatic activity: 0.996 ± 0.24
RNA polymerase
  relative enzymatic activity: 1.17 ± 0.075

## COc1c(N2CCNC(C)C2)c(F)cc2c(=O)c(C(=O)O)cn(C3CC3)c12 (stereo not drawn)
DNA gyrase
  relative enzymatic activity: 0.0476 ± 0.067
DNA helicase
  relative enzymatic activity: 0.48 ± 0.021
DNA ligase
  relative enzymatic activity: 0.942 ± 0.14
DNA polymerase
  relative enzymatic activity: 1.09 ± 0.15
DNA primase
  relative enzymatic activity: 0.876 ± 0.017
GlmU
  relative enzymatic activity: 0.989 ± 0.034
Guanlyate kinase
  relative enzymatic activity: 0.899 ± 0.084
MurA
  relative enzymatic activity: 0.804 ± 0.16
MurD
  relative enzymatic activity: 0.577 ± 0.36
MurF
  relative enzymatic activity: 0.942 ± 0.26
RNA polymerase
  relative enzymatic activity: 0.763 ± 0.0079

## CON=C(C(=O)N[C@@H]1C(=O)N2C(C(=O)OCOC(=O)C(C)(C)C)=C(C=Cc3scnc3C)CS[C@H]12)c1csc(N)n1
DNA gyrase
  relative enzymatic activity: 0.622 ± 0.19
DNA helicase
  relative enzymatic activity: 0.322 ± 0.0034
DNA ligase
  relative enzymatic activity: 0.899 ± 0.1
DNA polymerase
  relative enzymatic activity: 0.496 ± 0.7
DNA primase
  relative enzymatic activity: 0.83003 ± 0.00016
GlmU
  relative enzymatic activity: 0.838 ± 0.01
Guanlyate kinase
  relative enzymatic activity: 0.842 ± 0.11
MurA
  relative enzymatic activity: 0.335 ± 0.12
MurD
  relative enzymatic activity: 0.147 ± 0.21
MurF
  relative enzymatic activity: 0.855 ± 0.25
RNA polymerase
  relative enzymatic activity: 0.945 ± 0.2

## CCN1CCN(c2cc3c(cc2F)c(=O)c(C(=O)O)cn3C2CC2)CC1
DNA gyrase
  relative enzymatic activity: 0.0177 ± 0.025
DNA helicase
  relative enzymatic activity: 0.462 ± 0.018
DNA ligase
  relative enzymatic activity: 1.05 ± 0.34
DNA polymerase
  relative enzymatic activity: 1.15 ± 0.22
DNA primase
  relative enzymatic activity: 0.617 ± 0.12
GlmU
  relative enzymatic activity: 1 ± 0.11
Guanlyate kinase
  relative enzymatic activity: 0.894 ± 0.05
MurA
  relative enzymatic activity: 0.659 ± 0.029
MurD
  relative enzymatic activity: 0.59 ± 0.4
MurF
  relative enzymatic activity: 0.88 ± 0.13
RNA polymerase
  relative enzymatic activity: 0.808 ± 0.02
